Reference: ChEMBL document CHEMBL2218924, “A broad activity screen in support of a chemogenomic map for kinase signalling research and drug discovery” (Biochem J, 2013)

Key:
[1] = target: Platelet-derived growth factor receptor alpha (Homo sapiens) (UniProt P16234); conditions: at 1 µM
[2] = target: Platelet-derived growth factor receptor alpha (Homo sapiens) (UniProt P16234); conditions: at 10 µM
[3] = target: Platelet-derived growth factor receptor beta (Homo sapiens) (UniProt P09619); conditions: at 1 µM
Chain of Platelet-derived growth factor receptor beta (Homo sapiens) (P09619 whole entry): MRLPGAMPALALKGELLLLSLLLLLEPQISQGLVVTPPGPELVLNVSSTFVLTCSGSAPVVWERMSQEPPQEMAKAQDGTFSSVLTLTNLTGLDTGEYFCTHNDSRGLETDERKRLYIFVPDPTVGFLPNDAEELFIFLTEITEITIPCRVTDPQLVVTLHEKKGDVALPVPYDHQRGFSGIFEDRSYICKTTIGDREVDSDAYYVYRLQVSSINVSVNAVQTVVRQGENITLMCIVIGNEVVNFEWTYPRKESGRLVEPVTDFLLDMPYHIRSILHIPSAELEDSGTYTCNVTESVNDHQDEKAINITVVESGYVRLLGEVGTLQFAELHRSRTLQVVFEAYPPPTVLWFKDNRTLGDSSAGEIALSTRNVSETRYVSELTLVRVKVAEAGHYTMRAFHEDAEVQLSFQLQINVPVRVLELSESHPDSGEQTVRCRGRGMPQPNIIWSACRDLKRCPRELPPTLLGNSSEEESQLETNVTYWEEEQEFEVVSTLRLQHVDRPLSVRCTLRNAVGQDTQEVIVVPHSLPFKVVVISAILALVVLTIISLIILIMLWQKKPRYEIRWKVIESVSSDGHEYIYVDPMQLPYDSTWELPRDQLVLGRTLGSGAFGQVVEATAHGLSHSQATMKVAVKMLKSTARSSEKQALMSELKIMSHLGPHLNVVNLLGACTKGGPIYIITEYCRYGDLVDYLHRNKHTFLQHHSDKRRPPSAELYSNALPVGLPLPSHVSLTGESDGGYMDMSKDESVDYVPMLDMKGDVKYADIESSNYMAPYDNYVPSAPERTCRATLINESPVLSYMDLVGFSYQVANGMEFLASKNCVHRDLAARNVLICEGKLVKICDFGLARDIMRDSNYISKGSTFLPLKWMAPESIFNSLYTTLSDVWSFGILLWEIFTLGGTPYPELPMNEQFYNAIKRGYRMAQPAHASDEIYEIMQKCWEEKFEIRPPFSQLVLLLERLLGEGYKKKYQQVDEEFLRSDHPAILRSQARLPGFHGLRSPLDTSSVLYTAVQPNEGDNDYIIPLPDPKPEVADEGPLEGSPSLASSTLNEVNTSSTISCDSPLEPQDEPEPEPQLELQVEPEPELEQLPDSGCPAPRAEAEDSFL

[4] = target: Platelet-derived growth factor receptor beta (Homo sapiens) (UniProt P09619); conditions: at 10 µM
[5] = target: T1, 3-phosphoinositide-dependent protein kinase 1 (Homo sapiens) (UniProt O15530); conditions: at 1 µM
T1 sequence (whole entry): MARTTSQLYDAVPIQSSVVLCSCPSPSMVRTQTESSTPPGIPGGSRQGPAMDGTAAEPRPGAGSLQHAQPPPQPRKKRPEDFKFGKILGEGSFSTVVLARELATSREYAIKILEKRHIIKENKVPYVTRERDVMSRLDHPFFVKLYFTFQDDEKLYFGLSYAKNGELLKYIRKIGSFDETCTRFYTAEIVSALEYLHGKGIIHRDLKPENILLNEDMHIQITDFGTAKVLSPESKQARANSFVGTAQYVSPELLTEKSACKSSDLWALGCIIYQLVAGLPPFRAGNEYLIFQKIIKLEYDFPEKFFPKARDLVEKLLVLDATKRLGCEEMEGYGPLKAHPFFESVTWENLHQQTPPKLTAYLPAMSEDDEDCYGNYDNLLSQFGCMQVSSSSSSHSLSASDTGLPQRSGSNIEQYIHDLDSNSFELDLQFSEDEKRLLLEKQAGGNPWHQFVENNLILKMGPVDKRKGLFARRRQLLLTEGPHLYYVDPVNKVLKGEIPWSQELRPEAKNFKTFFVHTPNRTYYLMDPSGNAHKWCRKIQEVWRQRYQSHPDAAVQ

[6] = target: T1, 3-phosphoinositide-dependent protein kinase 1 (Homo sapiens); conditions: at 10 µM
[7] = target: cAMP-dependent protein kinase catalytic subunit alpha (Homo sapiens) (UniProt P17612); conditions: at 1 µM
[8] = target: cAMP-dependent protein kinase catalytic subunit alpha (Homo sapiens) (UniProt P17612); conditions: at 10 µM
[9] = target: RAC-gamma serine/threonine-protein kinase (Homo sapiens) (UniProt Q9Y243); conditions: at 1 µM
Chain of RAC-gamma serine/threonine-protein kinase (Homo sapiens) (Q9Y243 whole entry): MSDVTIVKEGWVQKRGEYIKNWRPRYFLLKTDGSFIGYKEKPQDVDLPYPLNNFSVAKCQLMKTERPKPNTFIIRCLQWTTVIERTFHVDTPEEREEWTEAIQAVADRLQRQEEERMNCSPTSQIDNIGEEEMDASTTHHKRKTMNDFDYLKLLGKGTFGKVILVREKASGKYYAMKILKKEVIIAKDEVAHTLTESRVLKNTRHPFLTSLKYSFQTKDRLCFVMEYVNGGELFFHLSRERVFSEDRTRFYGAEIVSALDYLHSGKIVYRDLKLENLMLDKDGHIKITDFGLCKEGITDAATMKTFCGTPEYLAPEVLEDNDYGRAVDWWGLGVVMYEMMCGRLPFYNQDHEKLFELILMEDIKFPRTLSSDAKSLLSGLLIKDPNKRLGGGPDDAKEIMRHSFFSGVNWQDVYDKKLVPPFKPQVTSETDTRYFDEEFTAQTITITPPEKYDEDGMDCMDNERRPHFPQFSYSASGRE

[10] = target: RAC-gamma serine/threonine-protein kinase (Homo sapiens) (UniProt Q9Y243); conditions: at 10 µM
[11] = target: Protein kinase C alpha type (Homo sapiens) (UniProt P17252); conditions: at 1 µM
[12] = target: Protein kinase C alpha type (Homo sapiens) (UniProt P17252); conditions: at 10 µM
[13] = target: Protein kinase C beta type (Homo sapiens) (UniProt P05771); conditions: at 1 µM
Chain of Protein kinase C beta type (Homo sapiens) (P05771 2-671 limits assumed): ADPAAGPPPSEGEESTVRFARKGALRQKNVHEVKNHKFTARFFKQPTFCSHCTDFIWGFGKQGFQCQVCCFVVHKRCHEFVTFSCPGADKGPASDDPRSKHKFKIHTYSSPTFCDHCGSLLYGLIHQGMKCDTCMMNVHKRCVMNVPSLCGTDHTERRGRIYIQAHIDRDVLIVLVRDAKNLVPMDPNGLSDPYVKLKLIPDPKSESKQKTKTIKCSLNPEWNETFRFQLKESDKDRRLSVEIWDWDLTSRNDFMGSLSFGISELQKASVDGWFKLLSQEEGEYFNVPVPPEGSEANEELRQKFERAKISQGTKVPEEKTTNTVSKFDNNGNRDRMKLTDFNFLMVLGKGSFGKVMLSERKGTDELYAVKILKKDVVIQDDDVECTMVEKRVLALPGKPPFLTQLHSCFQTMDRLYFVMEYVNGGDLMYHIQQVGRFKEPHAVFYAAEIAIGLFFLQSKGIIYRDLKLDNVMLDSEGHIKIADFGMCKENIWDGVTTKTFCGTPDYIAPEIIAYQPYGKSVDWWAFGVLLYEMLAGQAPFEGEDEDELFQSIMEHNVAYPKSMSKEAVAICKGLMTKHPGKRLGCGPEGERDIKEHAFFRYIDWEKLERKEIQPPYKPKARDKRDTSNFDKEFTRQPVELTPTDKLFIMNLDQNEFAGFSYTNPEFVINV

[14] = target: Protein kinase C beta type (Homo sapiens) (UniProt P05771); conditions: at 10 µM
[15] = target: Protein kinase C beta type (Homo sapiens) (UniProt P05771); conditions: at 1 µM; remark: listed apart in the source
[16] = target: Protein kinase C beta type (Homo sapiens) (UniProt P05771); conditions: at 10 µM; remark: listed apart in the source
[17] = target: Protein kinase C gamma type (Homo sapiens) (UniProt P05129); conditions: at 1 µM
[18] = target: Protein kinase C gamma type (Homo sapiens) (UniProt P05129); conditions: at 10 µM
[19] = target: Protein kinase C delta type (Homo sapiens) (UniProt Q05655); conditions: at 1 µM
Chain of Protein kinase C delta type (Homo sapiens) (Q05655 whole entry, looked up): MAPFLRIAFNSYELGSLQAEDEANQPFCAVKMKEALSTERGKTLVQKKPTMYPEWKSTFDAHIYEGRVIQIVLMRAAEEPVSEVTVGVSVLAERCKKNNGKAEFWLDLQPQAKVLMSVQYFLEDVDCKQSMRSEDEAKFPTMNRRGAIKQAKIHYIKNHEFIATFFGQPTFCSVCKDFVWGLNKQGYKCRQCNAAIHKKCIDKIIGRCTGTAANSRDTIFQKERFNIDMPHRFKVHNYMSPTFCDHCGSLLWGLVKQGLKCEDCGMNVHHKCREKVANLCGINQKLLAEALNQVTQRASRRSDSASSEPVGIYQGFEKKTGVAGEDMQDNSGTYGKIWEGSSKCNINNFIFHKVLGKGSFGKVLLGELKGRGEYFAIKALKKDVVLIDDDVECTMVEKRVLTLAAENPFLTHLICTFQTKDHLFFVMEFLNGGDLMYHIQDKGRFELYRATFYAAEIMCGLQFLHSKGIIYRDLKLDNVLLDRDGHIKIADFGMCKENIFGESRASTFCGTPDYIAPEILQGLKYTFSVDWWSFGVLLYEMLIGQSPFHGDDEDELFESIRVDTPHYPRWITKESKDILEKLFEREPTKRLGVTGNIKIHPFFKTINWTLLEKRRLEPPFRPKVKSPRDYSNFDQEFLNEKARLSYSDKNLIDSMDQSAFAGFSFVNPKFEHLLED

[20] = target: Protein kinase C delta type (Homo sapiens) (UniProt Q05655); conditions: at 10 µM

Chain of Platelet-derived growth factor receptor alpha (Homo sapiens) (P16234 whole entry): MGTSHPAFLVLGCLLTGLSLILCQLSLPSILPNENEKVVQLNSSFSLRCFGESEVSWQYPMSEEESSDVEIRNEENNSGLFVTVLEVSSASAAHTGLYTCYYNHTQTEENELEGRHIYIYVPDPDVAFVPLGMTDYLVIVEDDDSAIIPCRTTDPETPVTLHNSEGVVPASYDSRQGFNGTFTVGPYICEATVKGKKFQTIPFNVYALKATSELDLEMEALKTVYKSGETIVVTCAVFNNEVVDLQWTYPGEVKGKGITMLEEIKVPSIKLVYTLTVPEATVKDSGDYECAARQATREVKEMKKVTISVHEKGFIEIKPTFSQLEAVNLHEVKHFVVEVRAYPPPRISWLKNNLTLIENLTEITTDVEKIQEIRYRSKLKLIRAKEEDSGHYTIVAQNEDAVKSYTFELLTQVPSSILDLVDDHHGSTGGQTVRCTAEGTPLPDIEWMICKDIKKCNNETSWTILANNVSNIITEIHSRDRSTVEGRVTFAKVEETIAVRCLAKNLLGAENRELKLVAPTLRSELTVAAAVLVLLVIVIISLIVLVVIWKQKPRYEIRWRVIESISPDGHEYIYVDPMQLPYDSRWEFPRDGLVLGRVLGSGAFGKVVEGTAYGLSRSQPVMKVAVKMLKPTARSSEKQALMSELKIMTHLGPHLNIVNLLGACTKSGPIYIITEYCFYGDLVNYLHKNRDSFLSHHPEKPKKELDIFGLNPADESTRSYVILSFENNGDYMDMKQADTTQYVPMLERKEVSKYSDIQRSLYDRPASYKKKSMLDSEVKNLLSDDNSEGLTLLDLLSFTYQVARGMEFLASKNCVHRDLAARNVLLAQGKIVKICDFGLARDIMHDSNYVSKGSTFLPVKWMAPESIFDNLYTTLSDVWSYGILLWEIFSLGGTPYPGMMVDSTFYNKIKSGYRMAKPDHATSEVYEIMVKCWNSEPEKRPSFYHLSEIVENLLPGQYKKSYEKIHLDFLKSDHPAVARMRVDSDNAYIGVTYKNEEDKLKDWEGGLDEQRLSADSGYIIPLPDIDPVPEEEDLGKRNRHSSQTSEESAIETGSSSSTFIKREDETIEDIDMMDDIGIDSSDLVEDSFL

SMILES	residual activity [1]	residual activity [2]	residual activity [3]	residual activity [4]	residual activity [5]	residual activity [6]	residual activity [7]	residual activity [8]	residual activity [9]	residual activity [10]	residual activity [11]	residual activity [12]	residual activity [13]	residual activity [14]	residual activity [15]	residual activity [16]	residual activity [17]	residual activity [18]	residual activity [19]	residual activity [20]
O=C1NC(=O)c2c1c1c3ccccc3[nH]c1c1[nH]c3cc(Br)ccc3c21	101%	95%	89%	76%	75%	29%	97%	101%	75%	77%	102%	103%	108%	95%	104%	95%	99%	100%	97%	102%
CN(C)c1ccc(/C=C2\C(=O)Nc3ccccc32)cc1	79%	14%	101%	30%	114%	92%	89%	86%	96%	100%	103%	101%	114%	112%	94%	98%	113%	102%	88%	101%
COc1ccc(OC)c2c(=S)c3ccccc3[nH]c12	109%	108%	99%	102%	96%	96%	87%	94%	89%	84%	102%	101%	89%	115%	106%	97%	96%	91%	103%	98%
N#C/C(=C(\N)Sc1ccc(N)cc1)c1ccccc1C(F)(F)F	112%	113%	98%	102%	98%	87%	79%	80%	96%	86%	107%	96%	114%	104%	114%	99%	98%	104%	99%	104%
COc1cc2ncnc(Nc3ccc(Oc4ccccc4)cc3)c2cc1OC	79%	42%	102%	83%	109%	120%	92%	134%	92%	106%	91%	96%	120%	126%	104%	104%	105%	97%	103%	107%
O=C(Nc1cccc(Nc2cc(Nc3cccc(C(F)(F)F)c3)ncn2)c1)C1CC1	110%	109%	98%	93%	93%	87%	103%	112%	90%	96%	102%	101%	105%	104%	98%	97%	112%	106%	93%	94%
O=C1NC(=O)/C(=C/c2ccc3c(c2)OC(F)(F)O3)S1	127%	113%	108%	116%	108%	106%	102%	74%	97%	83%	106%	102%	134%	126%	98%	102%	103%	101%	107%	103%
Nc1n[nH]c2nnc(-c3c(-c4ccccc4)nn4ccccc34)cc12	105%	100%	97%	99%	102%	94%	97%	77%	99%	82%	97%	91%	99%	96%	102%	93%	98%	98%	22%	4%
Nc1ccc2ncnc(NCCc3ccc(Oc4ccccc4)cc3)c2c1	87%	43%	97%	95%	104%	109%	103%	124%	99%	76%	103%	103%	137%	113%	118%	104%	87%	111%	106%	111%
O=C(Nc1cccc(Nc2nccc(Nc3cccc(C(F)(F)F)c3)n2)c1)C1CC1	107%	88%	99%	70%	100%	93%	75%	106%	89%	67%	95%	66%	110%	107%	99%	102%	98%	90%	100%	106%
CN(C)CCCn1cc(C2=C(c3c[nH]c4ccccc34)C(=O)NC2=O)c2ccccc21	121%	78%	106%	65%	63%	15%	60%	20%	30%	7%					9%	2%			2%	-1%
O=C1c2ccccc2-[n+]2ccc3c([nH]c4ccccc43)c21	107%	103%	110%	102%	100%	102%	94%	98%	112%	87%	106%	98%	102%	97%	93%	88%	97%		101%	104%
CCOc1cc2ncnc(Nc3cccc(Br)c3)c2cc1OCC		90%	89%	91%	104%	86%	73%	86%	100%	100%	107%	97%	87%	97%	100%	103%	108%	112%	106%	104%
O=C1Nc2ccc(Br)cc2/C1=C\c1cc2c([nH]1)CCCC2	34%	23%	74%	51%	109%	99%	108%	80%	105%		104%	105%					109%	111%	100%	107%
Oc1ccc(-c2nc(-c3ccc(F)cc3)c(-c3ccncc3)[nH]2)cc1	117%	105%	111%	97%	108%	94%			107%	77%	112%	92%	124%	85%	110%	81%	106%	103%	98%	90%
N#CCCc1ccc2c(c1)-c1[nH]c3ccc([N+](=O)[O-])cc3c1CC(=O)N2					17%	6%													68%	57%

SMILES	residual activity [1]	residual activity [2]	residual activity [3]	residual activity [4]	residual activity [5]	residual activity [6]	residual activity [7]	residual activity [8]	residual activity [9]	residual activity [10]	residual activity [11]	residual activity [12]	residual activity [13]	residual activity [14]	residual activity [15]	residual activity [16]	residual activity [17]	residual activity [18]	residual activity [19]	residual activity [20]
Cn1nc2c3c(cccc31)C(=O)c1ccccc1-2			91%	88%	95%	74%	87%	90%	95%	91%	101%	97%	107%	104%	109%	103%	90%	101%	104%	108%
COc1cc2ncnc(N3CCN(C(=O)Nc4ccc(Oc5ccccc5)cc4)CC3)c2cc1OC	26%	6%			106%	116%	102%		94%	112%	99%	103%	106%	97%	101%	102%	103%	107%	101%	110%
COc1cc2ncc(-c3ccccc3)nc2cc1OC	84%	27%	97%	73%			99%	74%					131%	124%	97%	96%				
O=[N+]([O-])c1ccc(-c2nc(-c3ccc(F)cc3)c(-c3ccncc3)[nH]2)cc1	114%	114%	103%	111%	117%	100%	97%	82%	98%	75%	110%	99%	107%	97%	107%	96%		114%	104%	103%
c1ccc(-c2n[nH]cc2-c2ccnc3ccccc23)nc1			96%	109%	104%	104%		93%	96%	96%					101%	94%			94%	92%
COc1cc2ncnc(Nc3ccc(O)c(Br)c3)c2cc1OC	103%	78%	105%	83%	97%	76%	88%	90%	101%	80%	107%	109%	97%	83%	94%	97%	102%	100%	100%	81%
O=C1Nc2ccccc2/C1=C1/Nc2ccccc2/C1=N\OCCC(O)CO (stereo not given)	79%	28%	79%	24%	29%	6%		38%	80%	36%	96%	65%	108%		97%	99%	81%	74%		
Cc1cc(Nc2nc(-c3ccccc3)nc3ccccc23)n[nH]1		26%	79%	28%	94%	39%		70%		46%		63%	109%		106%			51%		
N#CC(C#N)=C(N)/C(C#N)=C/c1ccc(O)cc1	119%		99%				82%	63%					120%	122%	96%	90%		79%		
Cc1ccc(S(=O)(=O)/C=C/C#N)cc1	100%	109%	104%	107%	105%	108%	102%	102%	108%	85%	88%	93%	98%	102%	104%		99%	87%	101%	105%
Nc1nc(Nc2ccc(S(N)(=O)=O)cc2)nn1C(=S)Nc1c(F)cccc1F	82%	39%	83%	24%	3%	0%	53%	16%			51%	18%	84%	38%	88%	78%	71%	66%	10%	9%
Cc1cncc2cccc(S(=O)(=O)N3CCCN(C(=O)CN)C[C@H]3C)c12			100%	96%			69%	59%	100%	84%	99%	85%	82%	31%	95%	51%			7%	3%
CCN(CC)C(=O)c1ccc(Nc2nc(OCC3CCCCC3)c3nc[nH]c3n2)cc1	65%	18%	63%	14%	20%	3%	80%	52%		40%	95%	58%					46%	13%	78%	26%
Oc1ccc(Nc2nc(-c3ccc(Cl)cc3)cs2)cc1	87%	83%	117%	137%	115%	102%	100%	129%	123%	104%	110%	101%		112%	121%	101%	102%	105%	105%	110%
CO[C@@H]1[C@H](N(C)C(=O)c2ccccc2)C[C@H]2O[C@]1(C)n1c3ccccc3c3c4c(c5c6ccccc6n2c5c31)C(=O)NC4	54%	32%	46%	25%	2%	1%		10%	22%	14%	36%	14%	66%	14%	61%	45%	15%	6%	21%	9%
c1ccc2c(-c3ccncc3)c[nH]c2c1					111%	110%	93%	50%	89%	76%	98%	80%	105%	64%	98%	65%	106%	86%	63%	23%
